Screens from PubChem.
PI5P4Ka inh: blocks human PI5P4K alpha kinase activity | PI5P4Kalpha enzyme, ADP-Glo luminescence, 60 min; active compounds read low | AID 652105 | actives 1.2% (n = 330,000) | max response, %; active means max response of -50% or lower; inconclusive means between -30% and -50%; inactive means -30% or higher; further: value at the top dose of about 77 µM; on the % scale 0 is the no-effect control and ±100 the full control effect
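Compounds were pin-transferred onto PI5P4Kalpha and substrate in HEPES pH 7.4 buffer with EGTA, CHAPS and 5% DMSO. ATP (5 microM final) started the reaction, which ran 60 minutes at room temperature before ADP-Glo detection.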
BAZ2B inh: blocks human BAZ2B | actives 4.4% (n = 360,000) | AID 504333 | Potency, µM (series often up to 114 µM), without a hit: at the top dose activity change, negative = inhibition, usual class: inhibitors | AlphaScreen BAZ2B-H3K14Ac peptide displacement; further: potency means the concentration at half of the fitted maximal effect; on the % scale 0 is the no-effect control and ±100 the full control effect; nearly all actives have a fitted effect of over 60% in size
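AlphaScreen displacement of biotin-H3(5-23)K14Ac peptide (50 nM final) from BAZ2B (50 nM final) in PBS pH 7.4, 0.01% Tween-20; complex preformed 30 min RT, then compounds (top 110 uM) 30 min RT, beads 20 min dark.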
HP1b binding inh: inhibitors of HP1-beta chromodomain binding to methylated histone tails; P83916; AlphaScreen HP1-beta / biotin-H3K9me3 peptide binding; Potency, µM (highest dose often 114 µM), inactives show at the highest dose activity change, negative = inhibition, most hits filed as inhibitors; actives 0.56% (n = 390,000); AID 540317; further: potency means the concentration at half of the fitted maximal effect; nearly all actives have a fitted effect of over 70% in size
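HP1-beta protein (50 nM final) preincubated 30 min at room temperature with biotinylated H3(1-18)K9me3 peptide (50 nM) in PBS pH 7.4, 0.01% Tween-20, then compound added for 30 min. AlphaScreen streptavidin donor/nickel chelate acceptor beads (10 ug/mL final), 30 min dark, luminescence read.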
JMJD2A Tudor inh: inhibitors of human JMJD2A Tudor domain; O75164; AlphaScreen JMJD2A-Tudor / H3K4me3 peptide binding; Potency, µM (highest dose often 114 µM), for inactives: at the highest dose activity change, negative = inhibition, hits mostly inhibitors; actives 4.4% (n = 390,000); further: potency means the concentration at half of the fitted maximal effect; on the % scale 0 is the no-effect control and ±100 the full control effect; nearly all actives have a fitted effect of over 50% in size
Target sequence (O75164 whole entry, looked up, the tested form may be a part): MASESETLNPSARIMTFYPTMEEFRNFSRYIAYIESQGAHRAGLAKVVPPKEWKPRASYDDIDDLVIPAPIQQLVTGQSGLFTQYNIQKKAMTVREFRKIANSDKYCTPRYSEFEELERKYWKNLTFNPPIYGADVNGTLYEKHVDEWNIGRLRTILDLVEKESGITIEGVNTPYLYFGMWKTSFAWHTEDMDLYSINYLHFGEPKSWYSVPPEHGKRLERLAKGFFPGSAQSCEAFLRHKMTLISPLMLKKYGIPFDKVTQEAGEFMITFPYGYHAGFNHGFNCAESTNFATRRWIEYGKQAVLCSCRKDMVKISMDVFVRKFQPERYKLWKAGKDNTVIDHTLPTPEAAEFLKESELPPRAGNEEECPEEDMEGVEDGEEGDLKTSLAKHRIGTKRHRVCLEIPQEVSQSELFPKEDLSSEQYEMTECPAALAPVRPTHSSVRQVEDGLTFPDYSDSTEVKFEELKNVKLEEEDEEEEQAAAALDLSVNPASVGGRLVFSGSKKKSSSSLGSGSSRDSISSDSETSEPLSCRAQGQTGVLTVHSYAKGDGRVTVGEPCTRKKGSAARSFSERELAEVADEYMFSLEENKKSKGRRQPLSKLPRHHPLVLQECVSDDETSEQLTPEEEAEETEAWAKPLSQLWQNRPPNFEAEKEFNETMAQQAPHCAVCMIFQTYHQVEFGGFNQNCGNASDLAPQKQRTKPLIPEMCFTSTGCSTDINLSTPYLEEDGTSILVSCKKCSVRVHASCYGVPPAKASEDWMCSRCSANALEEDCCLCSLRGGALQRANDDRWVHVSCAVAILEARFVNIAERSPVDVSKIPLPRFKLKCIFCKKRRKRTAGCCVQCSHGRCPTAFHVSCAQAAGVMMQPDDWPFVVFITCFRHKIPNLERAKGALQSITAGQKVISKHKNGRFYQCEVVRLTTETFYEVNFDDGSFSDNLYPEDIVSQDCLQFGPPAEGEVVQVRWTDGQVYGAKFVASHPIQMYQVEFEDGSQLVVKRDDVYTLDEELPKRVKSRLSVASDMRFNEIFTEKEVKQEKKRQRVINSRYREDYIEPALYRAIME
G9a block: blocks human histone lysine methyltransferase G9a; Potency, µM (series often up to 102 µM), inactives show at the highest dose activity, negative = inhibition, actives largely listed as inhibitors; actives 8.8% (n = 350,000); G9a H3K9 monomethylation, AlphaScreen, 2 h; further: potency means the concentration at half of the fitted maximal effect; on the % scale 0 is the no-effect control and ±100 the full control effect; nearly all actives have a fitted effect of over 75% in size
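Compounds were preincubated with 20 nM G9a for 15 min, after which biotinylated H3K9 peptide (500 nM) and SAM (20 uM) started a 2 h room-temperature reaction. Monomethylated product was quantified by antibody-based AlphaScreen chemiluminescence.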
PLK1 PBD block: inhibitors of human PLK1 polo-box domain binding; Plk1 PBD binding of FITC phosphopeptide, fluorescence polarization; Potency, µM, without a hit: max response, negative = inhibition, actives largely listed as inhibitors; actives 2.8% (n = 360,000); AID 720504; further: potency means the concentration at half of the fitted maximal effect; series mostly up to about 57 µM; on the % scale 0 is the no-effect control and ±100 the full control effect; nearly all actives have a fitted effect of over 65% in size
* = called active by the depositor; ? = inconclusive; . = no result shown; [ ] = remark or other dose. A selection: hits, their analogues and other compounds. The true share with any hit is near 12%. Unless noted, the call rests on the fitted dose curve; in most records, active means well fitted curve in the direction sought with a large enough effect; inconclusive means small, poorly fitted or top-dose-only effect, or another doubt; inactive means no such curve, though single readings can be large; an effect the other way counts as inactive or inconclusive.

SMILES | PI5P4Ka inh | BAZ2B inh | HP1b binding inh | JMJD2A Tudor inh | G9a block | PLK1 PBD block
COc1cc(-c2noc(C)c2/C=C/c2ccc(C(=O)O)cc2)cc(OC)c1OC | -3 | ? | 3% | 71µM* | . | -18%
Oc1ccc(Nc2nc(-c3ccc(O)cc3)cs2)cc1 | . | 28µM* | ? | ? | ? | -13%
COc1ccc(N2Cc3cccc(C(=O)Nc4ccc(Cl)cc4)c3C2=O)cc1 | . | ? | 10% | -35% | -34%[59 µM] | .
CSc1nc2sc3c(c2c(=O)n1-c1ccc(C)c(Cl)c1)CCN(C(C)=O)C3 | . | 79µM* | 31% | -32% | -24%[59 µM] | .
CC(=O)Nc1ccc(S(=O)(=O)Nc2cc(C)ccn2)cc1 | 3 | -11% | 37% | -10% | 50µM* | -3%
Cc1cc(-c2ccc(S(=O)(=O)Nc3ccccc3C)cc2)on1 | . | -1% | 38% | -4% | -9%[59 µM] | .
CC(C)(C)c1ccc(OCC(O)CSc2ncn[nH]2)cc1 (configuration not stated) | . | -8% | 30% | 32µM* | 8.9µM* | -6%
CNCCCOc1cccc(Oc2ccccc2)c1 | 4 | 50µM* | 8% | 1.6µM* | . | -2%
O=C(O)CN1C(=O)/C(=C\c2ccc(OC(=O)c3ccco3)cc2)SC1=S | -16 | -22% | -31% | ? | 8.9µM* | 6%
COc1ccc(S(=O)(=O)NCc2cccnc2)cc1NC(=O)c1ccccc1C | -73* | . | 6%[57 µM] | -31% | . | -19%
NC1=C(Cl)C(=O)c2ccc(S(N)(=O)=O)cc2C1=O | ? | . | 3% | -16% | . | -1%
COc1ccc(N(Cc2ccccc2)S(=O)(=O)c2ccc(C)cc2)cc1 | 1 | 3% | 49% | -17%[11.4 µM] | 38% | -5%
O=C(NC1CCCC1)c1cc2ccccc2o1 | -1 | 4% | 27% | -6% | . | -9%
Cc1cccc2c3c([nH]c12)CCNC3 | -5 | -36% | -10% | ? | -4%[0.501 µM] | 24µM*
COc1cc(S(=O)(=O)NCCc2ccc3c(c2)OCO3)ccc1-n1cnnn1 | . | -7% | 11% | -9% | 56µM* | -9%
Cc1ccc(C2/C(=C(\O)c3ccc4c(c3)OCCO4)C(=O)C(=O)N2CC2CCCO2)cc1 (configuration not stated) | 2 | -27% | -1% | ? | 50µM* | -9%
O=C(COc1ccc([N+](=O)[O-])cc1)NCc1cccnc1 | -6 | 0% | 27% | -10% | 25% | -2%
Cc1cccc(-n2nc(C)c3c2NC2=C(C(=O)CCC2)C3c2ccccn2)c1 (configuration not stated) | -3 | -27% | 5% | ? | 35µM* | -5%
CC(C)C[C@H](NC(=O)[C@H](CCC(N)=O)NC(=O)[C@H](CCCCN)NC(=O)[C@H](CCC(N)=O)NC(=O)[C@@H](N)CCC(=O)O)C(=O)N[C@@H](CCC(N)=O)C(=O)O | . | . | . | . | 16%[59 µM] | .
O=C(COc1ccc(Cl)cc1Cl)NCC1(N2CCOCC2)CCCCC1 | -2 | . | 24% | 4% | . | -6%
O=S(=O)(c1cccc(-c2nnc(-c3cccnc3)o2)c1)N1CCCCC1 | . | -2% | 22% | -6% | -4%[59 µM] | -3%
CCOCCCNC(=O)c1cc2c(=O)[nH]c3ccccc3c2n1C | . | . | 67% | ? | 32%[59 µM] | .
Cc1cccc(Nc2nc(N)nc(CN3CCN(Cc4ccc5c(c4)OCO5)CC3)n2)c1 | . | ? | -7% | 50µM* | 3%[59 µM] | -12%
COc1cc(/C=C(\C#N)c2nc3ccccc3[nH]2)ccc1OCc1cccc(C(F)(F)F)c1 | . | -30% | 35% | -26% | 8%[59 µM] | .
Cc1ccc(OCCN2CCOCC2)cc1C | 4 | 2% | 38% | -10% | -1% | -14%
